PubChem BioAssay (NCI)
Several values for one entry are separate records, joined by “and”; a condition that tells them apart may be missing. Identical values can stand only once. This is part of a sample that, as a whole, favours compounds with a hit. Of some 79,000 tested, about 15% had one in any assay. More than one record can exist for a structure, and the calls need not agree. Activity calls are given as the source filed them. Rule as the data show it: active = growth inhibition above about 70%; inactive = the rest.

Key:
[1] = NCI Yeast Anticancer Drug Screen. Data for the rad50 strain (AID 155);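 also: 0% = growth of vehicle-only cultures of the same strain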; conditions: S. cerevisiae rad50 strain growth inhibition, stronger effect = higher value
Method in brief: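 Genetically altered yeast (DNA repair pathway); compound treatment; growth inhibition vs vehicle ctrl.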

[2] = NCI Yeast Anticancer Drug Screen. Data for the mec2-1 strain (AID 157); conditions: S. cerevisiae mec2-1 strain, stronger effect = higher value
Method in brief: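 Compounds were applied to mec2-1 yeast cells. Their growth was then compared with that of vehicle-treated cultures to give growth inhibition.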

[3] = NCI Yeast Anticancer Drug Screen. Data for the sgs1 mgt1 strain (AID 161);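 also: 0% = growth of cultures given vehicle only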; conditions: S. cerevisiae sgs1 mgt1 strain, stronger effect = higher value
Method in brief: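 This yeast growth screen uses a strain with defined DNA-repair lesions; compound-treated growth is compared with vehicle-treated growth.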

[4] = NCI Yeast Anticancer Drug Screen. Data for the cln2 rad14 strain (AID 165);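 also: 0% = growth equal to vehicle treated cultures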; conditions: S. cerevisiae cln2 rad14 strain, stronger effect = higher value
Method in brief: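 Strain: cln2 rad14 yeast, altered in cell cycle control and DNA damage repair. Read-out: growth inhibition vs vehicle.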

[5] = NCI Yeast Anticancer Drug Screen. Data for the bub3 strain (AID 167); conditions: S. cerevisiae bub3 mutant strain, stronger effect = higher value
Method in brief: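 Yeast carrying a defined mutation is treated with each compound, and growth is compared with that of vehicle-exposed cells to give inhibition.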

[6] = NCI Yeast Anticancer Drug Screen. Data for the mlh1 rad18 strain (AID 175); conditions: S. cerevisiae mlh1 rad18 strain growth inhibition, stronger effect = higher value
Method in brief: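 A repair-deficient yeast strain is exposed to test compound, and growth is scored relative to vehicle-treated controls.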

[7] = NCI Yeast Anticancer Drug Screen. Data for the wt2 strain (AID 169);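 also: 0% = growth of vehicle-treated yeast cultures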; conditions: S. cerevisiae wt2 strain growth inhibition, stronger effect = higher value
Method in brief: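 Growth of compound-treated yeast is measured and expressed as inhibition relative to vehicle-only controls.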

[8] = at 5.0 µM (retest, dose inferred, filed as 0.5)
[9] = at 50.0 µM (retest, dose inferred, filed as 5.0)

SMILES: CC(c1ccccc1)c1ccc(O)cc1 (stereo not drawn)
- growth inhibition [1, 8]: 0% (inactive)
- growth inhibition [1, 9]: 73% (active)
- growth inhibition ([1]; at 50.0 µM): 46.9% (inactive) and 86.5% (active)
- growth inhibition [2, 8]: -3% (inactive)
- growth inhibition [2, 9]: 57% (inactive)
- growth inhibition ([2]; at 50.0 µM): 33.2% (inactive) and 81% (active)
- growth inhibition [3, 8]: -1% (inactive)
- growth inhibition [3, 9]: 49% (inactive)
- growth inhibition ([3]; at 50.0 µM): 6.55% (inactive) and 85.7% (active)
- growth inhibition [4, 8]: 0% (inactive)
- growth inhibition [4, 9]: 56% (inactive)
- growth inhibition ([4]; at 50.0 µM): 24.6% (inactive) and 65.2% (inactive)
- growth inhibition [5, 8]: -9% (inactive)
- growth inhibition [5, 9]: 51% (inactive)
- growth inhibition ([5]; at 50.0 µM): 40.4% (inactive) and 66.4% (inactive)
- growth inhibition [6, 8]: 0% (inactive)
- growth inhibition [6, 9]: 90% (active)
- growth inhibition ([6]; at 50.0 µM): 53.2% (inactive) and 92.3% (active)

SMILES: CCOC(=O)c1c[nH]c2cc(C(F)(F)F)ccc2c1=O
- growth inhibition [1, 8]: 52% (inactive)
- growth inhibition [1, 9]: 93% (active)
- growth inhibition ([1]; at 50.0 µM): 52% (inactive)
- growth inhibition [2, 8]: 74% (active)
- growth inhibition [2, 9]: 96% (active)
- growth inhibition ([2]; at 50.0 µM): -0.25% (inactive)
- growth inhibition [3, 8]: -23% (inactive)
- growth inhibition [3, 9]: -11% (inactive)
- growth inhibition ([3]; at 50.0 µM): 26.3% (inactive)
- growth inhibition [4, 8]: 9% (inactive)
- growth inhibition [4, 9]: 24% (inactive)
- growth inhibition ([4]; at 50.0 µM): 9.15% (inactive)
- growth inhibition ([7]; at 1.2 µM): -3% (inactive)
- growth inhibition ([7]; at 3.7 µM): -8% (inactive)
- growth inhibition ([7]; at 11.0 µM): -9% (inactive)
- growth inhibition ([7]; at 33.0 µM): -10% (inactive)
- growth inhibition ([7]; at 100.0 µM): -10% (inactive)

SMILES: O=C(NNC(=O)c1ccccc1O)c1ccccc1O
- growth inhibition [1, 8]: 4% (inactive)
- growth inhibition [1, 9]: 14% (inactive)
- growth inhibition ([1]; at 50.0 µM): 56.1% (inactive)
- growth inhibition [2, 8]: 2% (inactive)
- growth inhibition [2, 9]: 34% (inactive)
- growth inhibition ([2]; at 50.0 µM): 37.3% (inactive)
- growth inhibition [3, 8]: 8% (inactive)
- growth inhibition [3, 9]: 32% (inactive)
- growth inhibition ([3]; at 50.0 µM): 61% (inactive)
- growth inhibition [4, 8]: -4% (inactive)
- growth inhibition [4, 9]: -2% (inactive)
- growth inhibition ([4]; at 50.0 µM): 35.9% (inactive)
- growth inhibition [5, 8]: 2% (inactive)
- growth inhibition [5, 9]: 19% (inactive)
- growth inhibition ([5]; at 50.0 µM): 74.2% (active)
- growth inhibition [6, 8]: 5% (inactive)
- growth inhibition [6, 9]: 33% (inactive)
- growth inhibition ([6]; at 50.0 µM): 49.8% (inactive)

SMILES: Cc1c(N)nc(C(CC(N)=O)NCC(N)C(N)=O)nc1C(=O)NC(C(=O)NC(C)C(O)C(C)C(=O)NC(C(=O)NCCc1nc(-c2nc(C(=O)NCCCNCCCCN)cs2)cs1)C(C)O)C(OC1OC(CO)C(O)C(O)C1OC1OC(CO)C(O)C(OC(N)=O)C1O)c1cnc[nH]1 (stereo not drawn)
- growth inhibition [1, 8]: 92% (active)
- growth inhibition [1, 9]: 98% (active)
- growth inhibition ([1]; at 50.0 µM): 99% (active) and 88.6% (active)
- growth inhibition [2, 8]: 37% (inactive)
- growth inhibition [2, 9]: 98% (active)
- growth inhibition ([2]; at 50.0 µM): 99.2% (active) and 88.1% (active)
- growth inhibition [3, 8]: 77% (active)
- growth inhibition [3, 9]: 98% (active)
- growth inhibition ([3]; at 50.0 µM): 99% (active) and 88.2% (active)
- growth inhibition [4, 8]: 65% (inactive)
- growth inhibition [4, 9]: 98% (active)
- growth inhibition ([4]; at 50.0 µM): 97.7% (active) and 86.5% (active)
- growth inhibition [6, 8]: 94% (active)
- growth inhibition [6, 9]: 98% (active)
- growth inhibition ([6]; at 50.0 µM): 98.9% (active) and 90% (active)

SMILES: COC(O)C(=O)c1c2c(cc3c1CCC3)CCCC2 (stereo not drawn)
- growth inhibition [1, 8]: 96% (active)
- growth inhibition [1, 9]: 100% (active)
- growth inhibition ([1]; at 50.0 µM): 81.1% (active)
- growth inhibition [2, 8]: 98% (active)
- growth inhibition [2, 9]: 99% (active)
- growth inhibition ([2]; at 50.0 µM): 88.4% (active)
- growth inhibition [3, 8]: 98% (active)
- growth inhibition [3, 9]: 99% (active)
- growth inhibition ([3]; at 50.0 µM): 89.1% (active)
- growth inhibition [4, 8]: 85% (active)
- growth inhibition [4, 9]: 100% (active)
- growth inhibition ([4]; at 50.0 µM): 91.7% (active)
- growth inhibition [5, 8]: 99% (active)
- growth inhibition [5, 9]: 100% (active)
- growth inhibition ([5]; at 50.0 µM): 90.5% (active)
- growth inhibition [6, 8]: 98% (active)
- growth inhibition [6, 9]: 100% (active)
- growth inhibition ([6]; at 50.0 µM): 92.5% (active)

SMILES: CCOC(=O)C(CN)(c1ccccc1)c1ccccc1
- growth inhibition [1, 8]: -7% (inactive)
- growth inhibition [1, 9]: 1% (inactive)
- growth inhibition ([1]; at 50.0 µM): 11.8% (inactive)
- growth inhibition [2, 8]: -4% (inactive)
- growth inhibition [2, 9]: 8% (inactive)
- growth inhibition ([2]; at 50.0 µM): -5.4% (inactive)
- growth inhibition [3, 8]: -4% (inactive)
- growth inhibition [3, 9]: -13% (inactive)
- growth inhibition ([3]; at 50.0 µM): 5.35% (inactive)
- growth inhibition [4, 8]: 2% (inactive)
- growth inhibition [4, 9]: -12% (inactive)
- growth inhibition ([4]; at 50.0 µM): 43.8% (inactive)
- growth inhibition [5, 8]: -4% (inactive)
- growth inhibition [5, 9]: 0% (inactive)
- growth inhibition ([5]; at 50.0 µM): -1.15% (inactive)
- growth inhibition [6, 8]: -7% (inactive)
- growth inhibition [6, 9]: -10% (inactive)
- growth inhibition ([6]; at 50.0 µM): 17.1% (inactive)

SMILES: CN(C)c1nc(N)c(C#N)c(C#N)c1C#N
- growth inhibition [1, 8]: 21% (inactive)
- growth inhibition [1, 9]: 62% (inactive)
- growth inhibition ([1]; at 50.0 µM): 69.6% (inactive)
- growth inhibition [2, 8]: 21% (inactive)
- growth inhibition [2, 9]: 44% (inactive)
- growth inhibition ([2]; at 50.0 µM): 88.2% (active)
- growth inhibition [3, 8]: 11% (inactive)
- growth inhibition [3, 9]: 61% (inactive)
- growth inhibition ([3]; at 50.0 µM): 80.8% (active)
- growth inhibition [4, 8]: 27% (inactive)
- growth inhibition [4, 9]: 45% (inactive)
- growth inhibition ([4]; at 50.0 µM): 53.9% (inactive)
- growth inhibition [6, 8]: 26% (inactive)
- growth inhibition [6, 9]: 85% (active)

SMILES: CSc1ncnc2c1ncn2C1OC(CO)C(O)C1O (stereo not drawn)
- growth inhibition [1, 8]: 2% (inactive)
- growth inhibition [1, 9]: 9% (inactive)
- growth inhibition ([1]; at 50.0 µM): 8.95% (inactive) and 3.25% (inactive)
- growth inhibition [2, 8]: -10% (inactive)
- growth inhibition [2, 9]: -1% (inactive)
- growth inhibition ([2]; at 50.0 µM): 14.7% (inactive) and 17.6% (inactive)
- growth inhibition [3, 8]: -5% (inactive)
- growth inhibition [3, 9]: 1% (inactive)
- growth inhibition ([3]; at 50.0 µM): 3.1% (inactive) and -2.35% (inactive)
- growth inhibition [5, 8]: -3% (inactive)
- growth inhibition [5, 9]: -7% (inactive)
- growth inhibition ([5]; at 50.0 µM): 0.05% (inactive) and 13.2% (inactive)
- growth inhibition [6, 8]: 14% (inactive)
- growth inhibition [6, 9]: 0% (inactive)
- growth inhibition ([6]; at 50.0 µM): -10.1% (inactive) and 1.6% (inactive)

SMILES: CN1CCCc2cc(/C=C\c3ccnc4ccccc34)ccc21
- growth inhibition [1, 8]: -2% (inactive)
- growth inhibition [1, 9]: 94% (active)
- growth inhibition ([1]; at 50.0 µM): 96% (active)
- growth inhibition [2, 8]: -10% (inactive)
- growth inhibition [2, 9]: 97% (active)
- growth inhibition ([2]; at 50.0 µM): 97.1% (active)
- growth inhibition [3, 8]: -10% (inactive)
- growth inhibition [3, 9]: 96% (active)
- growth inhibition ([3]; at 50.0 µM): 98.3% (active)
- growth inhibition [4, 8]: -6% (inactive)
- growth inhibition [4, 9]: 94% (active)
- growth inhibition ([4]; at 50.0 µM): 93% (active)
- growth inhibition [6, 8]: -21% (inactive)
- growth inhibition [6, 9]: 96% (active)
- growth inhibition ([6]; at 50.0 µM): 97.4% (active)
